This is a sample that favours compounds with a hit; in the whole collection about 3.1% have one here.
PPC-1+TRAIL kill = kills PPC-1 cancer cells in the presence of TRAIL; AID 1443; actives 0.41% (n = 220,000); PPC-1 cells + TRAIL, ATPLite viability luminescence; cell killing (% activity), % at 4 µM or 5 µM;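 active = cell killing above 50% in the first pass at 4 µM, then a duplicate retest at 5 µM averaging 50% or more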
KKLEB cytotox = reduces viability of KKLEB cystic fibrosis airway cells; KKLEB CF airway cells viability, ATPlite luminescence, overnight; stronger effect = lower value; cells stimulated with P. aeruginosa culture filtrate; activity change (cytotoxicity), % at 5 µM; actives 0.36% (n = 360,000);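 active = corrected activity change at or below -50% at 5 µM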
Peg3 prom inh = inhibitors of Peg3 promoter | HeLa PEG-Prom luciferase reporter, luminescence, overnight | inhibition, % at 20 µM | actives 1.7% (n = 360,000);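 active = inhibition of at least 50% at 20 µM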
C8 TRAIL sens = sensitizes caspase-8 expressing cells to TRAIL. NB7+C8 cells + TRAIL, ATPlite viability luminescence. inhibition (viability loss, TRAIL sensitization), % at 10 µM. actives 1% (n = 360,000). AID 624354;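 active = compounds causing at least 50% loss of cell viability in the single-dose screen, relative to plate controls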
CF NFkB inh = inhibitors of cystic fibrosis induced NF-kB | KKLEB NF-kB-GFP reporter, PAF-induced, GFP fluorescence overnight | inhibition, % at 5 µM | actives 0.86% (n = 360,000) | AID 588850;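 active = at least 50% inhibition at 5 µM, scaled per plate between neutral and stimulator controls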;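 also: PAF is a Pseudomonas aeruginosa culture filtrate used as stimulus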
HIF-2a inh = inhibitors of HIF-2a. 786-0 RCC cells HIF-2a reporter, luciferase luminescence, overnight. inhibition, % at 18.8 µM. actives 0.72% (n = 360,000). AID 624352;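 active = inhibition of the luminescence signal of 40% or more relative to plate controls, in a single-dose primary screen at 18.75 µM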
Hits are given with their value; n = inactive; x = no result given.

SMILES | PPC-1+TRAIL kill | KKLEB cytotox | Peg3 prom inh | C8 TRAIL sens | CF NFkB inh | HIF-2a inh
O=c1[nH]c(C2CCN(S(=O)(=O)c3ccccc3F)CC2)nc2c1nnn2Cc1ccc2c(c1)OCCO2 | x | n | 60.5 | n | n | n
Cc1cc(C(=O)Cn2nc(C(=O)O)c3ccccc3c2=O)c(C)n1C1CC1 | n | n | n | n | n | n
O=C1c2ccccc2C(c2nnnn2Cc2ccccc2)N1Cc1cccnc1 (stereo not drawn) | x | x | x | n | x | n
O=C(NNC(=O)c1cc(OCC(F)(F)F)ccc1OCC(F)(F)F)c1ccc(Cl)c(Cl)c1 | n | n | n | 66 | n | n
CCCc1nc2cc(C)c(Br)c(C)n2c1Cc1ccsc1 | x | x | x | n | x | n
Cn1c(=O)c(C(=O)c2ccc(S(C)(=O)=O)c(Cl)c2Cl)c(O)c2ccccc21 | x | n | n | n | n | n
CCSc1nnc(NC(=O)c2ccc3c(c2)OCO3)s1 | n | n | n | n | n | n
Cc1ccc(-c2nn3c(C)nnc3c3ccccc23)cc1S(=O)(=O)NCc1ccccc1 | n | n | n | 52.3 | n | n
COc1ccccc1-c1nnc(NC(=O)c2ccc3c(c2)OCO3)s1 | n | -56.3 | n | n | 59.2 | n
O=C1C=C(OCCF)CC(c2cccc([N+](=O)[O-])c2)O1 (stereo not drawn) | x | x | x | n | x | n
COc1ccccc1-c1cc2nc(C)c(CCC(=O)NCc3ccc(F)cc3)c(C)n2n1 | n | n | n | n | n | n
O=C(Nc1ccccn1)c1cc(-c2cccnc2)nc2ccc(Br)cc12 | n | n | 55.7 | n | n | n
COc1ccc(-c2cn3c(C)c(C(=O)Nc4cccc(NC(C)=O)c4)sc3n2)cc1 | n | n | n | 69 | n | n
Cc1ccc(/C=N/NC(=O)c2cc(C)oc2C)cc1 | n | n | n | 50 | n | n
Cc1ccc2sc(N(CCCN(C)C)C(=O)c3ccc(Br)s3)nc2c1C | n | n | 62 | n | n | n
COc1ccc(-n2c(SCC(=O)Nc3cc(C)on3)nc3c(c2=O)SC(C)C3)cc1 (stereo not drawn) | x | n | n | n | n | n
O=[N+]([O-])c1ccc(-c2cnc(SCc3ccccc3Cl)[nH]2)cc1 | n | n | n | n | n | n
O=C1/C(=C/c2ccccc2)CN(C(=O)CCN2CCOCC2)C/C1=C\c1ccccc1 | x | n | 96 | 56 | 90 | 85
COc1cccc(-c2csc(/C(C#N)=C/Nc3cc4oc5ccccc5c4cc3OC)n2)c1 | x | n | n | n | n | n
CC(O)(c1ccc(F)c(F)c1)c1nc(-c2ccoc2)cs1 (stereo not drawn) | x | n | n | n | n | n
CCOC(=O)CSc1nc2cc(OC)ccc2cc1C#N | n | n | n | 67.0 | n | n
Cc1ccc(/C=N/NC(=O)c2nn(C)cc2Cl)cc1 | n | n | n | 68 | n | n
CC(C)c1nnc(NC(=O)CCS(=O)(=O)c2nc(-c3cccs3)cc(C(F)(F)F)n2)s1 | n | n | 107.0 | n | 95.4 | n
CC1(c2ccc3ccccc3c2)NC(=O)N(CC(=O)N2CCCC(C(F)(F)F)C2)C1=O (stereo not drawn) | x | n | n | n | n | n
O=C(Nc1ccc(N2CCN(C(=O)c3ccccc3)CC2)cc1)c1cc2ccccc2o1 | n | n | 71.6 | 52.2 | n | n
SMILES | PPC-1+TRAIL kill | KKLEB cytotox | Peg3 prom inh | C8 TRAIL sens | CF NFkB inh | HIF-2a inh
CC(C)(C)c1nc2c(s1)CCc1onc(-c3ccc(Cl)cc3)c1-2 | x | n | n | n | n | n
Cc1ccc(-n2nc(C)c3c(-c4cccs4)c(C#N)c(N)nc32)cc1 | n | n | 86 | n | n | n
CCc1ccc(Nc2nnc(SCC(=O)Nc3ccc(C(=O)O)cc3)s2)cc1 | n | n | n | 59 | n | n
CCCNc1nc(N)nc(-c2cc(Cl)ccc2OC)n1 | n | n | n | n | n | n
COc1ccc(-c2oc3ccccc3c2C#Cc2cncn2C)cc1 | x | n | n | n | n | n
O=C(Nc1cccc(Cl)c1)c1ccc2c(c1)OCCO2 | x | n | n | 59.0 | n | n
CCN(CC)CCOc1ccc(Br)cc1 | n | n | n | n | n | n
CN(C)CCNC(=O)COc1ccc(C23CC4CC(CC(C4)C2)C3)cc1 | n | n | 97 | n | n | n
O=C(Cc1ccc(Cl)cc1)NCCc1c[nH]c2ccccc12 | x | n | n | n | n | n
CC[C@@H]1[C@H]2CCCC(=O)N3CC[C@@H](C[C@@H]1Nc1ccccc1)[C@@H]23 | x | n | n | n | n | n
CCCOC(=O)c1ccc(-c2ccc(C=O)o2)cc1 | 50.4 | n | n | n | n | n
COc1ccccc1N(C)S(=O)(=O)c1ccc(C(=O)N2CCCc3ccccc32)cc1 | x | n | n | n | n | n
CN[C@H]1C[C@H]2c3cc(-c4ccccc4)ccc3CCN2C(=O)[C@H]1[C@H](C)O | x | n | n | n | n | n
COc1cccc(C(=O)Nc2cccc(-c3nnc(-c4ccco4)o3)c2)c1 | n | n | 94.1 | n | n | n
Cc1ccc(/C=N/NC(=O)CSc2nc3ccccc3c(=O)n2-c2ccccc2C)s1 | n | n | 51 | n | n | n
CN(Cc1cnc2nc(N)nc(N)c2n1)c1ccc(C(=O)NC(CCC(=O)O)C(=O)O)cc1C(F)(F)F (stereo not drawn) | x | n | n | 82 | n | n
Cc1ccccc1C(=O)Nc1cc(C(F)(F)F)ccc1-n1cncn1 | x | n | n | n | n | n
C=CC[C@@H](CC(=O)NCCO)C(=O)N[C@@H](COC(=O)[C@@H](CC=C)CC(=O)OC(C)(C)C)Cc1c[nH]c2ccccc12 | x | n | n | n | n | n
CCOc1cc(Br)cc(/C=N/NC(=O)c2cccnc2)c1O | x | n | 62 | n | n | n
C[N+](C)(C)CCC(=O)N1C/C(=C/c2ccccc2)C(=O)/C(=C\c2ccccc2)C1 | x | n | 77 | n | n | n
O=C(/C=C/c1ccco1)Nc1ccccn1 | n | n | n | n | n | n

From PubChem BioAssay
